Results as given in PubChem BioAssay AID2061321 (National Center for Advancing Translational Sciences (NCATS), 2025).
Records with an inconclusive call do not appear. Activity calls are given as the source filed them. The call rests on the fitted dose curve; in most records, active means well fitted inhibition curve with a large enough effect; inconclusive means small, poorly fitted or top-dose-only effect; inactive means flat fitted curve, though single readings scatter. Non-standard residues stand in square brackets, D forms with d. Residues, ends and D or L forms follow the SMILES beside them. Dolaproine = CO[C@@H]([C@@H]1CCCN1)[C@@H](C)C(=O)O; Dil = CC[C@H](C)[C@H](NC)[C@@H](CC(=O)O)OC; NMeV = CN[C@H](C(=O)O)C(C)C

assay: Identification of antibody-drug conjugate (ADC) payloads which are substrates of ATP-binding cassette drug efflux transporters: ABCG2-H460 cell line; details: H460 MX20 (ABCG2) viability, CellTiter-Glo, 48 h
From the text: Antibody-drug conjugates (ADCs) feature an antibody recognizing a specific protein joined to a potent toxic payload. Numerous antibody-drug conjugates have received FDA approval; however, clinical resistance arises. Resistance mechanisms include decreased expression or mutation of the antibody target, impaired payload release, or increased expression of ATP-binding cassette (ABC) efflux transporters associated with multidrug resistance. We therefore sought to characterize the interaction of ABC multidrug transporters with ADC payloads. We performed a high-throughput screen with 27 common ADC payloads using cells lines expressing ABC transporters P-glycoprotein (P-gp, encoded by ABCB1) or ABCG2 (encoded by ABCG2). Confirmatory assays were also performed using cells transfected to express P-gp, ABCG2, or MRP1 (encoded by ABCC1). Several commonly used ADC payloads were substrates of P-gp, including calicheamicin gamma1, monomethyl auristatin E, DM1, and DM4. All the pyrrolobenzodiazepines tested - SJG136, SGD-1882, SG2057, and SG3199 - were substrates of P-gp, ABCG2, and MRP1. […] These findings highlight the risk of transporter-mediated resistance with certain ADC payloads and underscore the importance of selecting payloads that evade ABC transporter recognition in future ADC development.
HEK-293 cells were transfected with empty vector (pcDNA) or vector containing the human ABCB1 (MDR-19), ABCG2 (R-5), or ABCC1 gene (MRP1) and were maintained in EMEM with 2 mg/mL G418 added to maintain transporter expression. The HeLa derivative KB-3-1 and the P-gp overexpressing KB-8-5-11 subline were maintained in DMEM; KB-8-5-11 additionally received 100 ng/mL colchicine. H460 parental cells were obtained from the Division of Cancer Treatment and Diagnosis Tumor Repository, National Cancer Institute at Frederick, MD and were cultured in RPMI. The ABCG2 expressing subline H460 MX20 was generated by selecting H460 cells in 20 nM mitoxantrone. Media in all cases was supplemented with 10% FBS and 1% penicillin-streptomycin. We explored 27 common ADC payloads, in two orthogonal, paired cell line sets-a drug selected and transfected set for each transporter--to identify substrates of the ABC transporters P-gp and ABCG2. Compounds were sourced from Levena Biopharma (San Diego, CA), Selleck Chem (Houston, TX), ChemieTek (Indianapolis, IN), or Microsource Discovery Systems (Gaylordsville, CT). Screening was performed as previously described. Briefly, cells were plated at a density of 500 cells/well in 1536 well plates with compounds added using a 1536-head pin tool (Kalypsys, San Diego CA). Cells were incubated with cytotoxic drugs and processed with CellTiter Glo reagent (Promega, Madison, WI) to determine viability after 48 hours. P-gp substrates were identified by comparing compound activity between paired sets of low-expressing (sensitive) and over-expressing (resistant) cell lines.

SMILES	Potency
COc1cc2cc(c1Cl)N(C)C(=O)C[C@H](O)[C@]1(C)O[C@H]1[C@H](C)C1C[C@@](O)(NC(=O)O1)[C@H](OC)/C=C/C=C(\C)C2	4750 nM (active)
CC[C@H](C)[C@@H]([C@@H](CC(=O)N1CCC[C@H]1[C@H](OC)[C@@H](C)C(=O)N[C@@H](Cc1ccccc1)C(=O)O)OC)N(C)C(=O)[C@@H](NC(=O)[C@@H](NC)C(C)C)C(C)C (H-[NMeV]V[Dil][Dolaproine]F-OH)	5330 nM (active)
COC(=O)c1cc2c3c(cc(O)c2[nH]1)N(C(=O)c1cc2cc(OC)c(OC)c(OC)c2[nH]1)CC3CCl (stereo unspecified)	0.4 nM (active)
CCc1c2c(nc3ccc(O)cc13)-c1cc3c(c(=O)n1C2)COC(=O)[C@]3(O)CC	11.9 nM (active)
CN(C)CCOc1ccc2[nH]c(C(=O)N3C[C@@H](CCl)c4c3cc(O)c3ccccc43)cc2c1	0.2 nM (active)
CCN[C@H]1CO[C@@H](O[C@H]2[C@H](O[C@H]3C#C/C=C\C#C[C@]4(O)CC(=O)C(NC(=O)OC)=C3/C4=C\CSSSC)O[C@H](C)[C@@H](NO[C@H]3C[C@H](O)[C@H](SC(=O)c4c(C)c(I)c(O[C@@H]5O[C@@H](C)[C@H](O)[C@@H](OC)[C@H]5O)c(OC)c4OC)[C@@H](C)O3)[C@@H]2O)C[C@@H]1OC	1.1 nM (active)
CC[C@]1(O)CC2CN(CCc3c([nH]c4ccccc34)[C@@](C(=O)OC)(c3cc4c(cc3OC)N(C)[C@H]3[C@@](O)(C(=O)OC)[C@H](OC(C)=O)[C@]5(CC)C=CCN6CC[C@]43[C@@H]65)C2)C1 (stereo partly specified)	533 nM (active)
CCN(C(C)=O)[C@H]1CO[C@@H](O[C@H]2[C@H](O[C@H]3C#C/C=C\C#C[C@]4(O)CC(=O)C(NC(=O)OC)=C3/C4=C\CSSSC)O[C@H](C)[C@@H](NO[C@H]3C[C@H](O)[C@H](SC(=O)c4c(C)c(I)c(O[C@@H]5O[C@@H](C)[C@H](O)[C@@H](OC)[C@H]5O)c(OC)c4OC)[C@@H](C)O3)[C@@H]2O)C[C@@H]1OC	7.5 nM (active)
CC(C)(C)OC(=O)Nc1ccc2[nH]c(C(=O)N3C[C@@H](CCl)c4c3cc(O)c3ccccc43)cc2c1	2.1 nM (active)
COc1cccc2c1C(=O)c1c(O)c3c(c(O)c1C2=O)C[C@@](O)(C(=O)CO)C[C@@H]3O[C@H]1C[C@H]2[C@H](O[C@@H]3[C@@H](OC)OCCN32)[C@H](C)O1	0.0598 nM (active)
COc1cccc2c1C(=O)c1c(O)c3c(c(O)c1C2=O)C[C@@](O)(C(=O)CO)C[C@@H]3O[C@H]1C[C@H](N)[C@H](O)[C@H](C)O1	377 nM (active)
